One may read the inhibition as the drop in the measured response relative to a control, in per cent.

Among all 370,000 compounds or so, about 660 (0.18%) were called active. The full list was thinned out, with actives kept by preference. A number with no mark means an inactive call. Rule as the data show it: active = inhibition above about 11%; inactive = the rest.

The assay deals with 1-phosphatidylinositol 4,5-bisphosphate phosphodiesterase beta-3 (Homo sapiens) (UniProt Q01970). Nature of the assay: human PLC-beta3 inhibitors, primary screen, biochemical, fluorescence (AID 720704).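 Also: 0% = median of compound wells on plate and 100% = full blocker control.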 The settings on record: Purified PLC-beta3, fluorogenic substrate, at 12.2 µM, hits give high values.
1-phosphatidylinositol 4,5-bisphosphate phosphodiesterase beta-3 (Homo sapiens), sequence (Q01970 whole entry, looked up): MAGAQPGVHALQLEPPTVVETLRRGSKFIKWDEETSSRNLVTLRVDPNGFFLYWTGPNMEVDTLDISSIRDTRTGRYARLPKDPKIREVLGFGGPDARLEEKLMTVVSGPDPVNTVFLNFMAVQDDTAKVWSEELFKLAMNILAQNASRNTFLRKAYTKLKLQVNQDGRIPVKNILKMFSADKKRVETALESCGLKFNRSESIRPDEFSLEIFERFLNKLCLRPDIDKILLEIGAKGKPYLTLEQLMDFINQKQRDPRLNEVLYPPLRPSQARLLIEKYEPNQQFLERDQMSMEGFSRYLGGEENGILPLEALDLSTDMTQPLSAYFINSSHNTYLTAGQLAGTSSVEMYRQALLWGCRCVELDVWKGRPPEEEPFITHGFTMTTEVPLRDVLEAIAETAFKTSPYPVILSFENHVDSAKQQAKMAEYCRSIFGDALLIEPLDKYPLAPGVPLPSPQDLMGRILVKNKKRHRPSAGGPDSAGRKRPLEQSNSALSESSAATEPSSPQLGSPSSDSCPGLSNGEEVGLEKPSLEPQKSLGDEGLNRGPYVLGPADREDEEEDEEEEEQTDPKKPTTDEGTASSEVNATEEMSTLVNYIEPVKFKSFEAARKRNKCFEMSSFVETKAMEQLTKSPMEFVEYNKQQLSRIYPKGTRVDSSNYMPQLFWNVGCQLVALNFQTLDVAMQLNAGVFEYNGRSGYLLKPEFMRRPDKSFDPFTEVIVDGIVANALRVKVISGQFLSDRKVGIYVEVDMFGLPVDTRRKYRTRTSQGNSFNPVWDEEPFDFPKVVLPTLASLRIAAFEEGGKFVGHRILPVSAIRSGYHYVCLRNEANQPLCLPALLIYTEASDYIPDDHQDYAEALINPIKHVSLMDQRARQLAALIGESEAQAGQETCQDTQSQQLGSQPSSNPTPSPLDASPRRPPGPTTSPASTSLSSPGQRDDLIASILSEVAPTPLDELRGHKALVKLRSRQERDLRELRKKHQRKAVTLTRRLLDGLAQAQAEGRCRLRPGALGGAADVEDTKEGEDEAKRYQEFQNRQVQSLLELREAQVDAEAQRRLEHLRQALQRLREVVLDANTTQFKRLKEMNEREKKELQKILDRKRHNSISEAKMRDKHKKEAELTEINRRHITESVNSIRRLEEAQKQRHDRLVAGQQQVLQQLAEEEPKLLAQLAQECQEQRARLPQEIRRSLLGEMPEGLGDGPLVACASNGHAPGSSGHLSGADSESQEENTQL
On to `CCC(=NCc1ccco1)c1c(O)n(Cc2ccccc2)c(=O)[nH]c1=O`, for which the inhibition was 11.8% (active).
Next, `CCCCn1c(O)c(C(CC)=NCc2ccco2)c(=O)[nH]c1=O`: 7%; `CN(C)CCCN=Cc1c(O)n(Cc2ccco2)c(=O)[nH]c1=O`: -6.13%.
On to `COC(=O)[C@@H]1C(OC(=O)c2ccccc2)CC2CCC1N2C` (stereo not given in full), for which the inhibition was -5.47%.
For the molecule `CCN1c2nc3c(C)cccn3c(=O)c2CC2(C(=O)N(C)C(=O)N(C)C2=O)C1C` (stereo not given), the inhibition is -9.87%.
Next, `c1ccc(CC2CCCCN2)cc1` (stereo not given): -1.27%; `CC(C)(C)[C@]1(O)C[C@@H]2OC(=O)C[C@@]23C(=O)O[C@@H]2OC(=O)[C@H](O)[C@]213`: 11.8% (active); `CN(C)/C=C(\C=[N+](C)C)c1[nH]ncc1[N+](=O)[O-]`: 3.86%.
On to `Cc1cc(C)cc(NC(=S)NC2CC3CCCC(C2)N3Cc2cccs2)c1` (stereo not given), for which the inhibition was 5.75%.
`O=C(COC(=O)Cc1ccccc1)Nc1ccc(F)cc1`: the inhibition is 3.13%.

Source of the values: PubChem BioAssay AID720704 (The Scripps Research Institute Molecular Screening Center, 2013).
